Assay results published in PubChem BioAssay AID1423 (NMMLSC, 2008).
Hit rate of the full screen: of about 220,000 compounds, about 750 (0.34%) were called active. No stated cut-off is given here; in the data, active means response below about 60% or above about 140%; inactive means in between. The sample as a whole holds a higher share of actives than the screen did.

What follows are compounds tested against Guanine nucleotide-binding protein G(o) subunit alpha (Homo sapiens) (UniProt P09471) (assay: compounds changing RGS8 association with Galphao – biochemical, multiplexed bead flow cytometry, primary screen (AID 1423;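 further: Galphao activated as the GDP aluminium fluoride complex binding bead-coupled RGS8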)). Settings: at 10 µM, actives lie on both sides.
Sequence of Guanine nucleotide-binding protein G(o) subunit alpha (Homo sapiens) (P09471 whole entry, looked up): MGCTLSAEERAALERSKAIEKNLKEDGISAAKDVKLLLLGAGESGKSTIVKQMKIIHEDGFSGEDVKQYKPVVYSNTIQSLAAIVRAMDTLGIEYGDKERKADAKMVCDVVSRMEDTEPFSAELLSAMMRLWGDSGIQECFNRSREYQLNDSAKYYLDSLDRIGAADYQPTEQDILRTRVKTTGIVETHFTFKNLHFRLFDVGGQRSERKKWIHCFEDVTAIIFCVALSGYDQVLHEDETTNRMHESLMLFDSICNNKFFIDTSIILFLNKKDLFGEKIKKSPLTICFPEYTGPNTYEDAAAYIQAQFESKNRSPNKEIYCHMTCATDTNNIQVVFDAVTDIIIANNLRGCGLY

Response (percent of control binding), active:
O=C(NCc1ccc(F)cc1)C1CCC(CNc2c(N3CCOCC3)c(=O)c2=O)CC1 (configuration not stated) 8.33%
O=C(CN1CCCCC1)N1c2ccccc2Sc2ccc(C(F)(F)F)cc21 22.7%
CC(NC(=O)COC(=O)C1CCN(S(=O)(=O)c2ccccc2C(F)(F)F)CC1)c1ccccc1 (configuration not stated) 148% [activator]
CCOC(=O)C1Sc2[nH]c(=O)sc2C(c2ccc(Cl)cc2)C1C(=O)OCC (configuration not stated) 7.38%
Cc1cc2nc(C)n(CCCNC(=O)Nc3ccccc3)c2cc1C 170% [activator]
Oc1ccc(-c2onc3ccc(Cl)cc23)cc1 144% [activator]
CCCC(=O)n1nc(-c2ccccc2)nc1N 20.9%
Cc1cc(C)cc(N(CC(=O)Nc2c(C)n(C)n(-c3ccccc3)c2=O)S(C)(=O)=O)c1 1.54%
O=C1CCC(=O)N(O)CCCCCNC(=O)CCC(=O)N(O)CCCCCNC(=O)CCC(=O)N(O)CCCCCN1 55.9%
CCN(CC)CCOc1ccc2c(c1)C(=NNC(=O)c1ccccn1)c1cc(OCCN(CC)CC)ccc1-2 154% [activator]
O=C(CN1CCOCC1)Nc1ccccc1 145% [activator]
O=[N+]([O-])C(=c1ccc2c(c1)N1C3=C(CCCC3)CC3CCCCC31N=2)[N+](=O)[O-] (configuration not stated) 43.8%
COc1cccc(C(=O)NCCSc2ccc(Br)cc2)c1 20.7%
CCOc1ccccc1NC(=O)c1cc(S(=O)(=O)N2CCC3(CC2)OCCO3)ccc1F 33%

Response (percent of control binding), inactive:
Clc1ccc(Nc2ncnc3c2nnn3Cc2ccccc2)cc1 99.3%
CC(C)CCNC(=O)C1CCC(CNc2c(N3CCC(C)CC3)c(=O)c2=O)CC1 (configuration not stated) 99.2%
O=[N+]([O-])c1ccccc1Nc1ccc(O)cc1 102%
CCOC(=O)N1CCN(C(=O)COc2ccc(Cl)cc2C)CC1 101%
Cc1nc2cc(NC(=O)Nc3cccc(F)c3)ccc2n1C 97.9%
CC1CC(C)(C)n2c(O)c(N=NC(N)=S)c3cccc1c32 (configuration not stated) 100%
COC(=O)C1=C(C)NC(=O)/C1=C/c1ccc(CNS(=O)(=O)c2ccc(C)cc2)o1 91%
CC[C@H]1OC(=O)[C@H](C)[C@@H](O[C@H]2C[C@@](C)(OC)[C@@H](O)[C@H](C)O2)[C@H](C)[C@@H](O[C@@H]2O[C@H](C)C[C@H](N(C)C)[C@H]2O)[C@](C)(O)C[C@@H](C)[C@@H]2N[C@@H](COCCOC)O[C@H]([C@H]2C)[C@]1(C)O 85.8%
CCOC(=O)C1=C(C)NC(=O)N(C(C)=O)C1c1ccc(Cl)cc1 (configuration not stated) 103%
Cc1ccc(/C=N/NC(=O)CSc2ccccn2)o1 101%
Cc1ccc(C)c(NC(=O)c2ccc(OC(=O)c3ccco3)cc2)c1 102%
O=C(Cc1c[nH]c2ccccc12)OCCOC(=O)Cc1c[nH]c2ccccc12 101%
CC(=O)c1c(C)[nH]c(C(=O)OCC(=O)Nc2sc3c(c2C#N)CCCC3)c1C 101%
Cc1c(C(=O)Nc2ccccc2Cl)oc2ccc(S(=O)(=O)N3CCC4(CC3)OCCO4)cc12 105%
O=C1C2C3C=CC(C4CC34)C2C(=O)N1c1nccs1 (configuration not stated) 101%
Cn1c(=NC(=O)c2ccco2)sc2cccc(F)c21 103%
Cc1ccc(S(=O)(=O)N2CCOCC2)cc1C(=O)NC(=S)N(Cc1ccccc1)C(C)C 96.3%
COc1ccc(CNCCCO)cc1OC 108%
CCCCCN(C(=O)NC(=O)Nc1cccc(C)c1C)S(C)(=O)=O 102%
Cc1nc2cc(NC(=O)NC3CC3)ccc2n1C 103%
O=C(O)c1ccc2c3c(cccc13)C(=O)N(OS(=O)(=O)c1ccccc1)C2=O 98.5%
O=C(Nc1nnc(Cc2ccc(Cl)cc2)s1)c1ccncc1 101%
COc1cc(/C=C/C(=O)N2c3ccccc3Sc3ccc(C(F)(F)F)cc32)cc(OC)c1OC 101%
O=C(CSc1ncn[nH]1)Nc1nsc(-c2ccccc2)n1 79%
COc1ccc(CC(=O)N/N=C(\C)c2ccccn2)cc1 72.6%
Cc1ccc(S(=O)(=O)N2CCN(C(=O)COC(=O)c3c(C)noc3C)CC2)c(C)c1 103%
O=C(C1CC1)N1N=C2CCCCC2C1(O)C(F)(F)F (configuration not stated) 100%
CCc1ccc(C(=O)OCC(=O)Nc2cccc(S(=O)(=O)NC3=NCCCCC3)c2)cc1 104%
CCNC(=O)NC(=O)C(C)OC(=O)C1CCN(S(=O)(=O)c2ccccc2F)CC1 (configuration not stated) 106%
CCOc1cc(NC(=O)c2ccccn2)c(OCC)cc1NC(=O)c1ccc(OC)cc1 103%
NC(=O)C1(N2CCCCC2)CCN(C2CC(=O)N(Cc3ccc(N4CCCC4=O)cc3)C2=O)CC1 (configuration not stated) 97.6%
CC(C)(C)C(=O)NNC(=O)c1ccc(Oc2cc(Cl)cc(Cl)c2)o1 104%
Cc1ccccc1OCC(O)CN1CCN(c2ccccn2)CC1 (configuration not stated) 99.3%
CN(C)S(=O)(=O)c1cccc(-c2nn(-c3ccccc3)cc2/C=C2\SC(=S)N(CC(=O)O)C2=O)c1 99.8%
O=C(CCCl)Nc1ccc(S(=O)(=O)NCc2ccco2)cc1 98.5%
O=C(Cn1nnc(N2CCCCC2)n1)c1ccc(Cl)c(Cl)c1 97.6%
N#Cc1nc(-c2ccc(OCc3ccccc3)cc2)oc1NCCCN1CCOCC1 99.9%
O=C(NNc1c2ccccc2nc2ccccc12)c1cc2ccccc2cc1O 98.1%
Cc1nc(Nc2ccc(S(=O)(=O)N3CCCC3)cc2)c2nnn(Cc3ccccc3)c2n1 101%
O=C(CSc1nnc2n1CCCN2)c1ccccc1 104%
CC(C)(C)C1C/C(=C/c2ccco2)C(=O)/C(=C/c2ccco2)C1 (configuration not stated) 97.5%
CC(OC(=O)c1ccc2ccccc2n1)C(=O)c1ccccc1 (configuration not stated) 103%
Cc1cccc(C(=O)NNC(=O)c2cccc([N+](=O)[O-])c2)c1 101%
O=C(Oc1ccccc1C(=S)N1CCCCC1)c1cc([N+](=O)[O-])cc([N+](=O)[O-])c1 95.2%
O=C(COC(=O)CC1CC2CCC1C2)NC(=O)NC1CCCC1 (configuration not stated) 102%
O=C(Nc1ccn(Cc2ccccc2)n1)c1cccc(F)c1 103%
O=C(Oc1cccc(N2C(=O)C3C4c5ccccc5C(c5ccccc54)C3C2=O)c1)c1ccco1 (configuration not stated) 102%
CCCn1cc(SCC(N)=O)c2ccccc21 90.4%
Cc1ccc(Cn2c(SCC(=O)N/N=C/c3ccccc3OCC(=O)O)nc3ccccc32)cc1 104%
COc1ccc(CC(=O)n2nc(-c3cccnc3)nc2N)cc1 101%
COC(=O)Nc1ncc(CN2CCCCC2)s1 111%
Cc1nnc(-c2ccc(Oc3ccc(C)c(C)c3)c([N+](=O)[O-])c2)o1 99.2%
CN1CCN(S(=O)(=O)c2ccc(N3CCN(S(=O)(=O)c4cccs4)CC3)nc2)CC1 100%
COc1cc(C2C(C(=O)c3ccc(C)o3)=C(O)C(=O)N2CCc2ccccc2)ccc1O (configuration not stated) 101%
O=C(COc1ccccc1)N1CCc2ccccc2C1 101%
COc1cc(OC)nc(NC(=O)CCl)n1 100%
Cc1ccc(NC(=O)CNCc2ccccn2)cc1S(=O)(=O)N(C)C 97.7%
Cc1ccc(N(CC(O)CN2CCCC2)S(=O)(=O)c2ccccc2)cc1 (configuration not stated) 97.6%
CCSc1nc(C)c(CCOc2cccc(C)c2)c(=O)[nH]1 101%
COc1ccc(C(=O)COC(=O)COc2ccc(C)c(C)c2)cc1 102%
Cc1cc(=O)oc2cc(OCCC[n+]3ccccc3)ccc12 101%
O=C(COC(=O)/C(=C/c1cccs1)c1cccs1)NCc1ccccc1Cl 85.8%
Cc1ccc(C(=O)NCC(=O)O)s1 102%
CCOC(=O)C1CCCN(C(=O)/C=C/c2ccc(OC)cc2)C1 (configuration not stated) 100%
Cc1ccc(-n2c(O)c(C=Nc3ccc(S(=O)(=O)Nc4ncccn4)cc3)c3ccccc3c2=O)cc1C 102%
CCN(CC)CCNCC(=O)Nc1ccc(Oc2ccccc2)cc1 99.5%
Cc1cc(C)cc(N(C(C)C(=O)Nc2c(C)n(C)n(-c3ccccc3)c2=O)S(C)(=O)=O)c1 (configuration not stated) 104%
CCOC(=O)CCNC(=O)N1CCCC(C(=O)c2ccccc2SC)C1 (configuration not stated) 90.6%
CC(=O)c1cc2c(cc1NC(=O)CN1CCCCCC1)OCO2 111%
C=C(C)CNC(=S)/N=c1\scc(C)n1CC 98.7%
CCn1c(CNS(=O)(=O)c2ccc(Cl)cc2)n[nH]c1=S 100%
CC(C)NC(=O)c1ccc(Sc2ccccc2)c([N+](=O)[O-])c1 103%
O=C(CSc1ccccc1)Nc1ccc(C(=O)Nc2cccc(O)c2)cc1 109%
S=C1NC(c2ccccc2)=NCN1c1ccc(Br)cc1 106%
COc1ccc(-c2nc3cnccn3c2NC(C)(C)CC(C)(C)C)cc1O 98.8%
COc1ccc(C2=NOC(COC(=O)c3ccc4ccccc4n3)C2)cc1 (configuration not stated) 101%
Cc1ccc(S(=O)(=O)N2CCC(C(=O)N[C@@H](C)C(=O)NCc3ccco3)CC2)cc1 103%
COc1ccc(C(=O)NNS(=O)(=O)c2ccc(C)cc2)cc1 101%
